Compound activity: PubChem BioAssay, National Center for Advancing Translational Sciences (NCATS)
A selection: hits, their analogues and other compounds. The true share with any hit is near 22%.
Shiga inhibitor – inhibitors of Shiga toxin in Vero cells; 9.2% of 290,000 active; AID 2315; inhibition, % at 38.7 µM; Vero cells, Shiga toxin protein synthesis inhibition reporter; in the data active = inhibition mostly above about 28%, no sharp cut-off; inactive = mostly below about 43%; also: 0% is about no effect
LmPK inhibitor – LmPK (Leishmania mexicana) enzyme inhibition; purified LmPK, Kinase-Glo ATP luminescence, 1 h; Potency, µM (series often up to 57.5 µM), inactives show at the highest dose activity change, negative = inhibition, hits mostly inhibitors; 0.37% of 290,000 active; AID 1721; Q27686; also: potency is read from the fitted curve at half-maximal effect; % is scaled to controls: 0 for no effect and ±100 for the full control effect
Target sequence (Q27686 whole entry, looked up): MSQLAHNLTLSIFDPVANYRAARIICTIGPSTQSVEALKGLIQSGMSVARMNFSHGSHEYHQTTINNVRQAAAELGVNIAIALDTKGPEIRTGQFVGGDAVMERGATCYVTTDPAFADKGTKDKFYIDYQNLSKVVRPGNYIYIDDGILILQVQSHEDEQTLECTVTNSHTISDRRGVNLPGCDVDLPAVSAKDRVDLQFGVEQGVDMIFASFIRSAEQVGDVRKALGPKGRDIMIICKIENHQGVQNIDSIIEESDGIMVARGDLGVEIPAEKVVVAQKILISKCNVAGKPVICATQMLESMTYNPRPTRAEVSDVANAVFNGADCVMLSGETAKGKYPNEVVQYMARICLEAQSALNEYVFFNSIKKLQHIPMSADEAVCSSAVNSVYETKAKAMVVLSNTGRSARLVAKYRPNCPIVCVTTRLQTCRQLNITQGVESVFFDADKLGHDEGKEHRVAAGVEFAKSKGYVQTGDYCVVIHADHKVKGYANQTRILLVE
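ATP generated from ADP (0.1 mM) and PEP (0.5 mM) by 0.1 nM LmPK over 1 h at room temperature (pH 7.2 imidazole buffer) was detected by coupled luciferase luminescence. Values were normalized to uninhibited and no-enzyme wells.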
Pf growth 96h – inhibits malaria parasite growth, 96 h; P. falciparum luciferase reporter growth, 96 h; Potency, µM (titrated, usually from 28.7 µM), for the others: top-dose activity change, negative = inhibition, usual class: inhibitors; 6.9% of 320,000 active; AID 504834; also: potency is read from the fitted curve at half-maximal effect; % is scaled to controls: 0 for no effect and ±100 for the full control effect
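Plates of compound plus infected erythrocytes (2% hematocrit, 0.05% parasitemia final) incubate 96 hours, 37 C, 5% CO2. Detection reagent added; reduced luminescence from the parasites' luciferase reporter flags inhibition.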
Cycloheximide cs – affects cycloheximide protein synthesis inhibition readout, counter-screen | cell reporter, cycloheximide protein synthesis inhibition counterscreen | max response, % | 12% of 300,000 active; in the data active = max response mostly above about 13%, no sharp cut-off; inactive = mostly below about 14%; also: read at 38.3 µM for the half of the compounds with a filed dose; 0% is about no effect
Pf growth 48h – P. falciparum growth inhibition at 48 hours (one generation); 5.9% of 310,000 active; P. falciparum luciferase growth in erythrocytes, 48 h; Potency, µM (titrated, usually from 28.7 µM), without a hit: at the top dose activity change, negative = inhibition, actives largely listed as inhibitors; also: potency is read from the fitted curve at half-maximal effect; % is scaled to controls: 0 for no effect and ±100 for the full control effect
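Luciferase-expressing parasites in RBCs, 2% Hct / 0.1% parasitemia final; RPMI 1640 + 0.5% Albumax; 37 C, 5% CO2, one generation; luminescence read-out, lower signal = inhibition.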
* marks the source's active call; other numbers are inactive results; ? = inconclusive; · = no result given; [ ] = dose if it differs, or a comment. Unless noted, calls follow the shape of the dose curve; as a rule, active = well fitted inhibition curve with a large enough effect; inconclusive = small, poorly fitted or top-dose-only effect, or another doubt; inactive = no such curve, though single readings can be large or run the other way.

SMILES	Shiga inhibitor	LmPK inhibitor	Pf growth 96h	Cycloheximide cs	Pf growth 48h
CCNC(=O)NC(=O)COC(=O)c1cccc(S(=O)(=O)N2CC3(C)CC2CC(C)(C)C3)c1 (stereo not drawn)	·	·	0%	·	-5%
O=C(COC(=O)c1cccnc1Cl)c1ccc(F)cc1	97*	?	21%	22*	10%
Cc1ccc(Nc2nc(CSc3nnc(-c4ccc(F)cc4)n3C)cs2)cc1	123*	2%	28%	32*	78%
COc1ccc(NC(=O)c2cc(-c3ccccn3)nc3ccccc23)cc1S(=O)(=O)N(C)C	·	·	-25%	·	?
COc1cc(O)c(C(CCN2CCCCC2)c2ccc3c(c2)OCO3)c(OC)c1 (stereo not drawn)	7	1%	0.47µM*	-1	0.93µM*
CN(Cc1cnn(C)c1)Cc1nc(COc2ccccc2)no1	33	-2%	-18%	14*	41%
O=C1CNC(=O)N1CC(=O)N1CCCc2ccccc21	11	0%	20%	-2	·
O=C(CNc1cccc2ccccc12)N/N=C/c1ccc(OC(=O)/C=C/c2ccco2)cc1	-12	-2%	-7%	1	?
CCOC(=O)c1[nH]c2c(c1-c1ccccc1)C(=O)CC(c1ccccc1)C2 (stereo not drawn)	54*	3%	?	41*	-23%
COC(=O)[C@@H](NC(=O)N1CCc2nc(COc3ccccc3)c3c(c2C1)CO[C@@H](C)C3)C(C)C	·	-2%[11.5 µM]	·	·	·
COc1ccc(OC)c(-n2c(-c3cc(-c4ccco4)[nH]n3)n[nH]c2=S)c1	0	5%	45%	7	45%
COc1ccc(S(=O)(=O)N2CCN(C(=O)CC3CC4CCC3C4)CC2)cc1 (stereo not drawn)	·	·	?	·	-83%
O=C(Nc1ccccc1)Nc1cc(Cl)cc(Cl)c1	39	0%	·	25	·
Cc1ccc(NC(=O)c2noc3c2CCCCC3)cc1	83*	-7%	28%	67*	13%
CCn1nc(-c2ccccc2)nc2c(=O)n(C)c(=O)nc1-2	48*	1%	-16%	43*	82%
O=c1cc(-c2ccccc2)[nH][nH]1	14	1%	-13%	1	-4%
O=C(NC1CCCC1)C1CCC(CNS(=O)(=O)c2ccccc2)CC1 (stereo not drawn)	3	-2%	5%	10	-1%
CN(C)CCN=Cc1c(O)n(Cc2ccc3c(c2)OCO3)c(=O)c2ccccc12	-4	-3%	15%	1	92%
CC(C)c1nnc(NC(=O)CCS(=O)(=O)c2nc(-c3cccs3)cc(C(F)(F)F)n2)s1	-7	6%	0.74µM*	3	28%
O=C(CCc1nnc(CCc2ccccc2)o1)NC(c1cccnc1)C(F)(F)F (stereo not drawn)	18	1%	12%	1	23%
N#CCSCC(=O)Nc1ccccc1	28	2%	151%	20*	26%
CC(C)c1cc(C(=O)N/N=C/c2cccnc2)cs1	41*	0%	20%	21*	21%
COc1ccc(C2CC(C(F)(F)F)n3nc(C(=O)N(C)Cc4cn(C)nc4C)c(Cl)c3N2)cc1 (stereo not drawn)	-2	4%	0%	2	15µM*
O=C(Cc1ccc(S(=O)(=O)N2CCOCC2)s1)Nc1cc(C(F)(F)F)ccc1N1CCCC1	·	·	?	·	12µM*
O/N=C\c1cccn1-c1ccc(Br)cc1	-9	2%	·	17	?
SMILES	Shiga inhibitor	LmPK inhibitor	Pf growth 96h	Cycloheximide cs	Pf growth 48h
Cc1ccc(S(=O)(=O)Nc2nc3ccc(S(=O)(=O)N4CCCC4)cc3s2)cc1	-8	8%	-49%	-1	?
CCOC(=O)/C=C/C(=O)OCC(=O)Nc1ccc(OC)c(Cl)c1	-2	0%	0%	12*	9%
CSc1cccc(NC(=O)/C=C/c2ccco2)c1	110*	2%	55%	55*	142%
Cc1cc(C)cc(-n2c(N)c(C(=O)Nc3c(C)n(C)n(-c4ccccc4)c3=O)c3nc4ccccc4nc32)c1	-4	3%	2.9µM*	4	12%
CC(C)c1ccc(NC(=O)c2ccc(NC3=NC4CS(=O)(=O)CC4S3)cc2)cc1 (stereo not drawn)	13	0%	28%	3	-10%
CC1CC(C)CN(C(=O)/C=C/c2ccc([N+](=O)[O-])s2)C1 (stereo not drawn)	50	4%	9.3µM*	5	-114%
O=C(Nc1ccccc1F)C1CCCN1S(=O)(=O)c1cccc2nsnc12 (stereo not drawn)	-4	-2%	?	-5	9%
